The values that follow come from the supplement of paper PMC3334620.

Whole data set: some 33,000 sequences, median “E-score (-0.5 to 0.5)” near -0.011, cut for the highest 2% near 0.28. This excerpt belongs to a sample that is enriched for the highest values.

In the experiment the target is T1, Gcr1 (UniProt P07261).
T1 sequence: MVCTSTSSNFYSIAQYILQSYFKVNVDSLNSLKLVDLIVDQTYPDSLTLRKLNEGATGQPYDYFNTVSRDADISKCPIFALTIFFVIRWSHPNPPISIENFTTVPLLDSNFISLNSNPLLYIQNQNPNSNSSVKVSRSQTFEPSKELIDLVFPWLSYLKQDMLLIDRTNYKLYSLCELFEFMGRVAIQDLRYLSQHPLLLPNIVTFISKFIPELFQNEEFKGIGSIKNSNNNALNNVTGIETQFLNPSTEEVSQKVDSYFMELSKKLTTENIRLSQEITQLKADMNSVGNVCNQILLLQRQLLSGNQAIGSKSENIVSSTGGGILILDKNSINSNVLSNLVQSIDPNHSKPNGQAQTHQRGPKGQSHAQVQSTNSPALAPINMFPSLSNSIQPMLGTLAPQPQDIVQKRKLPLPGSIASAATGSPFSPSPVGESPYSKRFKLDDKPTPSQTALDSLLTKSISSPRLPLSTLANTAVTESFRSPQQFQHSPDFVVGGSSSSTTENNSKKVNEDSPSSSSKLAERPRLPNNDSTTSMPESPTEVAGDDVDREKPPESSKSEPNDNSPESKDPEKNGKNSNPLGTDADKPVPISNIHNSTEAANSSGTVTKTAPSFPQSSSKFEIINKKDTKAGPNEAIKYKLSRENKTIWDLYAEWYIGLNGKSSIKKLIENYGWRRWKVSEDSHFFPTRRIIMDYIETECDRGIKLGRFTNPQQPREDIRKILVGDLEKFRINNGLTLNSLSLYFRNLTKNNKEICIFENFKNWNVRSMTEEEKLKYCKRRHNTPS
As to the kind of experiment: PBM E-score (8-mer binding enrichment) (E-score (-0.5 to 0.5)); higher = stronger / more preferred TF binding. As to conditions: protein concentration: 100 nM; construct: GST-full length. Here is the method:
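Universal 'all 10-mer' protein binding microarrays (Agilent AMADID 015681) probed with GST-tagged S. cerevisiae TFs (full-length or DBD) made by in vitro transcription/translation (PURExpress), about 100-200 nM. Bound TF was detected with fluorescent anti-GST. Each ungapped 8-mer (which stands for itself and its reverse complement) is scored by the PBM enrichment score (E-score), a modified Wilcoxon-Mann-Whitney statistic from -0.5 to +0.5, computed with the Universal PBM Analysis Suite. Scale: above 0.35 generally sequence-specific binding.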
In the case of GCGCCCAC, the “PBM E-score” value came out at 0.317.

As for GGAGCCCA, the “PBM E-score” value turned out to be 0.349.

For the sequence GAGCATAC, the “PBM E-score” value is -0.155.

On to AAGATCCT, for which the “PBM E-score” value is 0.0935.

As to GGATCCAC, the “PBM E-score” value came out at 0.302.

For GGACACTA, the “PBM E-score” value is 0.0929.

For the sequence CAGGAACC, the “PBM E-score” value was 0.32.

For the sequence GCGAAGAC, the “PBM E-score” value turned out to be -0.133.

On to CTGGAAGC, for which the “PBM E-score” value was 0.45.

For the sequence GAACCCAA, the “PBM E-score” value came out at 0.167.

Regarding TGGATCAA, the “PBM E-score” value stood at -0.0326.

In the case of TACCAGTA, the “PBM E-score” value came out at 0.224.

In the case of GAAGCTAC, the “PBM E-score” value was found to be 0.323.

Take TCCTGGAA: the “PBM E-score” value was determined as 0.162.

Consider GAATGCGC, for which the “PBM E-score” value is 0.164.

As to GACGCCCC, the “PBM E-score” value was 0.0383.

Regarding CCGGAACG, the “PBM E-score” value worked out at -0.0389.

For CGCCCTAG, the “PBM E-score” value was 0.143.

On to ACTGGAAC, for which the “PBM E-score” value is 0.301.

Consider AACTTCCC, for which the “PBM E-score” value was -0.0101.

As to AATAACGT, the “PBM E-score” value is 0.00611.

In the case of CCATCCAA, the “PBM E-score” value was -0.121.

Turning to CGGGGTCA, the “PBM E-score” value is -0.096.

Turning to GGTGCCCA, the “PBM E-score” value came to 0.382.

Consider CATTAAAA, for which the “PBM E-score” value came out at 0.306.

On to CATAGGAA, for which the “PBM E-score” value was 0.134.

Regarding GGCTGCTA, the “PBM E-score” value was 0.318.

On to AGTAGACT, for which the “PBM E-score” value was -0.048.

In the case of CTCTTTAA, the “PBM E-score” value was -0.101.

For AGACGCTC, the “PBM E-score” value is 0.185.

Turning to AAAAAGCT, the “PBM E-score” value came out at -0.183.

For CCTCTCGC, the “PBM E-score” value was determined as -0.0389.

As for ACACGTGG, the “PBM E-score” value stood at 0.0635.

Regarding CCATAGGC, the “PBM E-score” value turned out to be -0.00913.

With CTCACACA, the “PBM E-score” value was 0.1.

On to CCCCTCAC, for which the “PBM E-score” value was -0.0282.

For GGGGTCCA, the “PBM E-score” value is 0.0846.

As to ACCGAATA, the “PBM E-score” value turned out to be -0.0481.

Take AAGGTAAA: the “PBM E-score” value is 0.0141.

As to ACATCCTA, the “PBM E-score” value was determined as 0.166.

As for TCGGGACA, the “PBM E-score” value was found to be -0.0131.

As to GTACAAAA, the “PBM E-score” value is -0.0647.

On to TCGCCGCA, for which the “PBM E-score” value was 0.0198.

Regarding GGTTGACA, the “PBM E-score” value is 0.0705.

With CCCTCTCA, the “PBM E-score” value amounted to -0.131.

AAGATTAA: the “PBM E-score” value was determined as 0.233.

Take AGACCTCC: the “PBM E-score” value was -0.282.

On to GGGCGAGA, for which the “PBM E-score” value was -0.0433.

For the sequence CGGCCCTA, the “PBM E-score” value came out at -0.253.

For the sequence GAATGCTA, the “PBM E-score” value is -0.121.

In the case of CCCACTAC, the “PBM E-score” value was 0.187.

In the case of CGAGCGGA, the “PBM E-score” value is -0.113.

Turning to GCGTATAC, the “PBM E-score” value is 0.156.

For the sequence CACTTCCG, the “PBM E-score” value is 0.0282.

Take TGAGGGAA: the “PBM E-score” value is -0.101.

On to AAGCAAAA, for which the “PBM E-score” value is -0.075.

For ATAATGGA, the “PBM E-score” value was 0.196.

For CTACGCAG, the “PBM E-score” value stood at 0.0122.

As for GGGATCCA, the “PBM E-score” value amounted to 0.347.

On to CGAATCTA, for which the “PBM E-score” value is 0.122.

With GGACTGGA, the “PBM E-score” value was found to be -0.0243.

Regarding GAGGAATC, the “PBM E-score” value is 0.345.

Turning to AATAGACG, the “PBM E-score” value stood at 0.286.

Consider GAATTCCA, for which the “PBM E-score” value is 0.369.

With CAGGGACC, the “PBM E-score” value came out at 0.0209.

In the case of AGTGCTTC, the “PBM E-score” value amounted to -0.0411.

In the case of CGATCCAC, the “PBM E-score” value was -0.153.

In the case of AACCAGAT, the “PBM E-score” value came out at 0.228.

In the case of GCGCAGCA, the “PBM E-score” value is -0.0801.

With ATACGAAG, the “PBM E-score” value worked out at 0.293.

CGTGGATC: the “PBM E-score” value came to 0.00349.

Turning to ACGGATTC, the “PBM E-score” value worked out at 0.237.

With ACCGGACT, the “PBM E-score” value is -0.0693.

AGCAACCG: the “PBM E-score” value was found to be 0.0554.

As to TATTGGGA, the “PBM E-score” value worked out at -0.02.

As to AATTCCAC, the “PBM E-score” value was determined as 0.191.

Turning to CCAGCCGC, the “PBM E-score” value is -0.0253.

As for GAAGTCAA, the “PBM E-score” value came to 0.297.

With GGCGTCCC, the “PBM E-score” value is 0.362.

Regarding CGTATAAA, the “PBM E-score” value is 0.32.

ACCGGATG: the “PBM E-score” value was 0.349.

Regarding ATCCGGAA, the “PBM E-score” value was 0.26.

For CTACTATC, the “PBM E-score” value was 0.146.

AACCCGGG: the “PBM E-score” value was 0.0515.

With AAGAATAA, the “PBM E-score” value is 0.0669.

Regarding TACAAAAA, the “PBM E-score” value amounted to 0.0752.

For AAGGATGT, the “PBM E-score” value was 0.0399.
